Compound activity from PubChem BioAssay.
USP2a block = qHTS Assay for Inhibitors of Ubiquitin-specific Protease USP2a Using CHOP2 as the Reporter | Ubiquitin carboxyl-terminal hydrolase 2 (Homo sapiens), O75604 | USP2 core, Ub-CHOP2 coupled fluorogenic reporter, 485/531 | Potency, µM (top dose mostly 38.3 µM), without a hit: at the top dose activity change, negative = inhibition, actives largely listed as inhibitors | 330,000 compounds, 0.01% hits | AID 463254, 2010;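 also: plate controls were DMSO wells for no effect and full inhibition by NEM control for full effect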
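Deubiquitinase activity read as fluorescence (485/531 nm) after Ub-CHOP2 cleavage activates the enterokinase reporter on its substrate; USP2 core 10nM, Ub-CHOP2 and substrate 25nM each, 30min compound preincubation then 60min RT; data normalized to NEM, curves fitted.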
ClpP mod = qHTS Assay for Activators of ClpP; 340,000 compounds, 1.9% hits; purified B. subtilis ClpP, FRET peptide cleavage, 20 min; Potency, µM (highest dose often 57.5 µM), for inactives: at the highest dose activity change, negative = active; ATP-dependent Clp protease proteolytic subunit (Bacillus subtilis (strain 168)), P80244; AID 651965, 2013; active = well fitted falling curve with a large enough effect; inconclusive = small, poorly fitted or top-dose-only effect; inactive = no such curve, though single readings can be large or run the other way; also: the source files actives as falling curves though it sought activators and does not explain the sign; nearly all actives have a fitted effect of over 65% in size
Target sequence (P80244 whole entry, looked up): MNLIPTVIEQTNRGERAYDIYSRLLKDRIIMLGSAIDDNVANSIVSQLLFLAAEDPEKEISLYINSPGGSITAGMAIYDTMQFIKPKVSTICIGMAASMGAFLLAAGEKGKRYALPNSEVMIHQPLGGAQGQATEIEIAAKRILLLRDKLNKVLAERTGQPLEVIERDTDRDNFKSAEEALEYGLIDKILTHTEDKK
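Purified B. subtilis ClpP, 10 microg/mL final in Tris/HCl pH8 with KCl, BSA, glycerol and Tween-20, cleaved an Abz/nitrotyrosine-quenched decapeptide. Fluorescence (ex 320, em 430) was read at 0 and 20 min at room temperature. Delta was normalized to 5.8 microM ADEP and DMSO/no-enzyme controls.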
GALK inhibitor = qHTS Assay for Inhibitors of Human Galactokinase (GALK); AID 1868, 2009; P51570; 270,000 compounds, 0.007% hits; Potency, µM (series often up to 57.5 µM), for the others: at the highest dose activity change, negative = inhibition, most hits filed as inhibitors; Purified GALK, Kinase-Glo residual ATP luminescence; also: % is scaled to controls: 0 for no effect and ±100 for the full control effect
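Quantitative HTS: GALK 5 nM, ATP 35 uM, galactose 100 uM, 1 h room temperature, then luciferase-based ATP detection.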
Eya2 inh = qHTS Assay for Inhibitors of the Phosphatase Activity of Eya2; 330,000 compounds, 0.006% hits; Protein phosphatase EYA2 (Homo sapiens), O00167; Potency, µM (series often up to 76.9 µM), for inactives: top-dose activity, negative = inhibition, hits mostly inhibitors; recombinant Eya2, OMFP fluorescence dephosphorylation (OMFP is methylfluorescein phosphate); also: % is scaled to controls: 0 for no effect and ±100 for the full control effect
Target sequence (O00167 whole entry, looked up): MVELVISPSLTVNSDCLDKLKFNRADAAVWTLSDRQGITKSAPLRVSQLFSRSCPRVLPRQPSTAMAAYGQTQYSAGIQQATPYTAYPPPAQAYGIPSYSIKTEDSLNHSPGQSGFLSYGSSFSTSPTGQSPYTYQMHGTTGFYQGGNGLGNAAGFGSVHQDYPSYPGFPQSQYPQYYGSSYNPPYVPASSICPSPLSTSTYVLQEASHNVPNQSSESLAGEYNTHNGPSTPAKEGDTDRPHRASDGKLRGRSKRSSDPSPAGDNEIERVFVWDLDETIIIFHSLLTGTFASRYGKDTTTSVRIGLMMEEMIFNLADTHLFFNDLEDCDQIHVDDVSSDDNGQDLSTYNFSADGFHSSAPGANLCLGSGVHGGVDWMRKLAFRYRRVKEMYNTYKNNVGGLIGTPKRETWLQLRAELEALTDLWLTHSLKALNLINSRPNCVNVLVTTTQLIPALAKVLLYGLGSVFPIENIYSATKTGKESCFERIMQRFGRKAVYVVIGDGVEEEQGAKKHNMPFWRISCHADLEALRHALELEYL
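Eya2 (0.2 uM) preincubated 10 min at ambient with compound, then OMFP substrate added at 50 uM; 10 min reaction in 50 mM HEPES pH 7.5, 50 mM NaCl, 5 uM MgCl2, 0.05% BSA, 1 mM DTT. Fluorescence read at Ex 485/Em 525 nm.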
* hit, by the source's call; ? = inconclusive; . = no result shown; [ ] = remark or other dose. Many of the other results were omitted from the sample, so hits are more common in it than they were. Unless noted, calls follow the shape of the dose curve; as a rule, active = well fitted inhibition curve with a large enough effect; inconclusive = small, poorly fitted or top-dose-only effect, or effect the other way; inactive = flat fitted curve, though single readings scatter. Potency is read from the fitted curve at half-maximal effect.

SMILES | USP2a block | ClpP mod | GALK inhibitor | Eya2 inh
CCc1ccc(CNC(=O)c2nn(-c3ccc(C)c(C)c3)nc2CO)cc1 | . | 3.55µM* | . | .
CC(C)N1CC(O)=C(c2nc3ccccc3c(=O)[nH]2)C1=N | -0.5% | 28.2µM* | 0.4% | -3.8%
CN1C(=S)SC(N(O)C(=O)Nc2ccccc2)C1(C)C (stereo not given) | 1.3% | 0.1% | -0.4% | 9.4%
CN(Cc1nc2ccccc2c(=O)[nH]1)C(=O)c1cc2c(s1)CCCCC2 | 4.5% | . | . | 3.7%
COc1ccc(OC)c(C2C(C(=O)Nc3nc4ccccc4s3)=C(C)NC3=C2C(=O)CCC3)c1 (stereo not given) | 0.0% | 28.2µM* | -1.0% | 3.1%
CC(=O)/C(=C/Nc1ccc(Oc2ccccc2)cc1)c1ccccc1 | 0.7% | 7.94µM* | -1.2% | -14.8%
C=CCNc1ncnc2c1[nH]c1ccccc12 | 3.0% | 28.2µM* | 2.0% | -7.1%
C(=N\C(/N=C/c1ccco1)c1ccco1)/c1ccco1 | -0.4% | 15.8µM* | 3.6% | 2.9%[15.4 µM]
COc1ccc(-c2nnc(-c3cc(OC)c(OC)c(OC)c3)o2)cc1OC | 1.4% | ? | 1.1% | -3.8%
CCSc1nc(N2CCOCC2)c2c(c1C#N)CCCC2 | 2.1% | -10.1% | 3.1% | -3.5%
CCCCOc1ccccc1NC(=O)c1ccco1 | -1.1% | 12.6µM* | -0.5% | -2.8%
CCCOc1ccc(-c2nnc(-c3ccncc3)o2)cc1 | 2.3% | ? | 1.1% | 16.1%
Cc1ccccc1Cc1c(C)nc2c(C(=O)NCc3ccc4c(c3)OCO4)cnn2c1C | 0.4% | 104.1% | -1.3% | -5.0%
Cc1ccccc1-n1ccnc1SCC(=O)O | 5.0% | 0.2% | 0.9% | 1.2%
Oc1ccc(-c2nc(-c3ccccc3)c(-c3ccc(Br)cc3)[nH]2)cc1 | . | 4.6% | . | .
CCOc1c(C)cc(-c2ncccc2O)cc1C | 0.8% | 28.2µM* | 3.9% | 8.0%
COc1cc2c(cc1OC)C1O[C@](c3ccsc3)(C2)Oc2cc(-c3ccccc3)oc(=O)c21 | -1.8%[7.66 µM] | . | . | 19.1%[15.4 µM]
CSc1nc(-c2ccccc2)c(-c2ccccc2)[nH]1 | -0.8% | 15.8µM* | -1.4% | -3.1%
CCOC(=O)c1c(N)c(C#N)c2n1CCCC2 | 0.5% | 31.6µM* | -0.7% | -21.2%
Cc1cc(NCCCn2ccnc2)n2nc(-c3ccc(Cl)cc3)cc2n1 | -1.7% | ? | 1.7% | -15.1%
COc1cccc(/C=C/C(=O)OCC(=O)Nc2cccc(S(=O)(=O)N3CCCCC3)c2)c1OC | 3.3% | 28.2µM* | -0.1% | 1.8%
COc1ccc(-c2ccc(CCC(=O)O)n2CC(C)C)cc1 | 0.9% | 31.6µM* | 0.3% | -31.9%
Cc1ccc(NC(=O)Cn2c(=O)n(Cc3nc(C)no3)c(=O)c3cc4c(cc32)OCO4)c(C)c1 | . | 22.4µM* | . | .
CCOC(=O)c1c(-c2ccc(C)cc2)csc1/N=C/N(C)C | 2.8% | 1.7% | 0.4% | 1.5%
Nc1c(C(=O)NCC2CCCO2)c2nc3ccccc3nc2n1-c1ccccc1 (stereo not given) | 0.6% | 15.8µM* | 5.6% | -5.9%
SMILES | USP2a block | ClpP mod | GALK inhibitor | Eya2 inh
CCOC(=O)c1c(OCC)[nH]c2c1cc(O)c1ccccc12 | 2.0% | 22.4µM* | 0.9% | -5.3%[15.4 µM]
CCOc1ccc(NC(=O)CN(C)C(=O)C2(c3ccccc3)CC2)cc1OCC | 0.4% | -0.4% | . | 4.7%
COc1ccc(C(=O)N2c3ccccc3CC2C)cc1OC (stereo not given) | . | 1.0% | 2.2% | .
Cc1cccc(NC(=O)c2oc3ccccc3c2NC(=O)Cc2coc3cc(C)cc(C)c23)c1 | . | -1.6% | . | .
CCOc1ccc2[nH]c(=O)c(C(c3nnnn3C3CCCCC3)N3CCN(CC)CC3)cc2c1 (stereo not given) | -1.2% | 25.1µM* | 4.4% | 1.0%
COc1ccc(/C=C/C(=O)OCC(=O)Nc2ccc(C)cc2)cc1S(=O)(=O)N1CCOCC1 | 1.0% | 7.94µM* | -5.4% | 0.9%
c1ccc2[nH]cnc2c1 | . | -1.8% | . | .
Cc1ccc(C)n1-c1nn(S(=O)(=O)c2cccc(C(F)(F)F)c2)c2cccc(F)c12 | -1.5% | . | . | -11.5%
COc1ccc2[nH]c(=O)c(C(c3nnnn3C3CCCC3)N3CCN(Cc4ccc5c(c4)OCO5)CC3)cc2c1 (stereo not given) | -0.4% | 28.2µM* | -0.6% | -4.7%
Cc1ccccc1NC(=S)NCCC(c1ccccc1)c1ccccc1 | 0.0% | 12.6µM* | -3.1% | ?
Cc1cccc(C)c1Nc1nnc(SCc2nc3ccccc3s2)s1 | -0.1% | 14.1µM* | 0.2% | -0.2%
O=C(NCc1ccccc1)C(c1ccncc1)n1c(=O)c(-c2cc3ccccc3[nH]2)nc2ccccc21 (stereo not given) | . | -21.4% | . | .
COc1cccc(Nc2nnc(SCc3nc4ccccc4s3)s2)c1 | 0.2% | -3.4% | . | -18.1%
O=C(O)c1cc2cc(S(=O)(=O)O)ccc2cc1O | . | -2.6% | . | .
S=c1nc(-c2ccccc2)c(-c2ccccc2)n[nH]1 | 0.9% | -0.1% | 6.1% | -1.2%
N#Cc1c(-c2cccc(Br)c2)cc(-c2cccnc2)nc1N | 2.7% | 31.6µM* | 0.5% | 1.3%
Cc1ccc2[nH]c3c(=O)n(CCc4cnc[nH]4)cnc3c2c1 | 1.5% | 15.8µM* | 3.5% | -5.5%
COC(=O)c1cc(C#N)c(NCc2ccccc2)nc1C | 0.6% | 31.6µM* | 0.4% | -28.0%
Cc1nc(CSc2ccc(Cl)cc2)cc(N2CC(C)OC(C)C2)n1 (stereo not given) | 2.4% | . | 1.3% | 4.4%
COC(=O)c1cc(C#N)c(N(C)Cc2ccccc2)nc1C | 4.0% | ? | -0.2% | -6.0%
CC(C)C(=O)Nc1ccc(S(=O)(=O)Nc2nccc(/C=C/c3ccccc3)n2)cc1 | 4.4% | 0.1% | 0.1% | 4.3%
Fc1ccc(-c2noc(-c3ccc4c(c3)CCO4)n2)cc1 | 1.1% | . | 2.1% | 0.7%
CC(C)(C)C1CCc2onc(C(=O)Nc3cccnc3)c2C1 (stereo not given) | -1.4% | -1.4% | 5.2% | 5.1%
CCOC(=O)C(NC(=O)Nc1cccc(C)n1)(OCC(F)(F)F)C(F)(F)F (stereo not given) | -0.8% | -3.0% | -2.8% | 8.3%
CN(C)C(CNC(=O)CCc1nc2sc3c(c2c(=O)[nH]1)CCCC3)c1ccccc1 (stereo not given) | 1.3% | 28.2µM* | . | 19.1%
COc1ccc(OC)c(/C=C/C(=O)OCC(=O)Nc2cccc(Oc3ccccc3)c2)c1 | 1.1% | 35.5µM* | 0.9% | -2.8%
CCOC(=O)C1=C(C)N=C2c3ccccc3C(=O)C2C1c1ccccc1 (stereo not given) | 2.8% | 2.6% | -3.5% | 1.4%
COc1ccccc1CNC(=O)CCC1N=C2c3ccccc3N=C(SCC(=O)NCCc3ccccc3)N2C1=O (stereo not given) | . | -10.7% | . | .
